TexasRed fluor – Texas Red fluorescence interference in TRb-SRC2 counter-screen; TRb/SRC2 Texas Red total fluorescence interference; Potency, µM (top dose mostly 106 µM), for the others: at the highest dose fluorescence change, negative = quenching; hit rate 0.29% among 280,000; active means well fitted curve in either direction with a large enough effect; inconclusive means small, poorly fitted or top-dose-only effect
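Human TRb ligand-binding domain at 0.6 uM with 20 nM Texas Red SRC2 peptide in Tris buffer containing 1 uM T3 and 5% DMSO, incubated with compound 5 h at ambient temperature. Total fluorescence (555/632 nm) calculated as parallel + 2 × perpendicular.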
TRb-SRC2 inh – TRbeta-SRC2 interaction inhibition. AID 1469. TRbeta-SRC2 peptide binding, fluorescence polarization; receptor liganded with 1 µM T3. hit rate 0.065% among 280,000. Potency, µM (doses to about 106 µM), for the others: top-dose activity change, negative = inhibition, actives largely listed as inhibitors;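 further: plate controls were bound peptide for no effect and peptide without receptor for full effect; nearly all actives have a fitted effect of over 50% in size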
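TRb LBD 0.6 uM + Texas Red SRC2 peptide 20 nM, 1 uM T3, Tris buffer w/ 5% DMSO; compound pinned, 5 h RT; FP read ex 555/em 632; normalized to unbound and bound controls.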
KDM4E inh – inhibitors of human JMJD2E histone demethylase. Potency, µM (series often up to 57.1 µM), inactives show at the highest dose activity change, negative = inhibition, actives largely listed as inhibitors. AID 2147. hit rate 1.6% among 230,000. JMJD2E catalytic domain, FDH-coupled NADH fluorescence (FDH is formaldehyde dehydrogenase);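 further: 0% = wells with enzyme and -100% = buffer wells without enzyme; nearly all actives have a fitted effect of over 50% in size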
Target sequence (B2RXH2 1-337 limits assumed): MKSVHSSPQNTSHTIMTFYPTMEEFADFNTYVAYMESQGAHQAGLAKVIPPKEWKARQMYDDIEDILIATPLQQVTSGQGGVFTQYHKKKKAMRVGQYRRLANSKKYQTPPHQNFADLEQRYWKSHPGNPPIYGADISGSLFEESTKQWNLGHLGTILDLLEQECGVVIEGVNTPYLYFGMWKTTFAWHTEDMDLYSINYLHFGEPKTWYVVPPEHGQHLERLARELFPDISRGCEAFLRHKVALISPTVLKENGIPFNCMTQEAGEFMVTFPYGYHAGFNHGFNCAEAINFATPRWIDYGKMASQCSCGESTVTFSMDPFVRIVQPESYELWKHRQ
Tau ThT inhib – tau fibrillization inhibition (ThT binding). AID 1460. recombinant tau K18 P301L, heparin-induced fibrillization, ThT fluorescence. P10636. hit rate 2.1% among 270,000. Potency, µM (series often up to 57.4 µM), inactives show top-dose activity, negative = inhibition, actives largely listed as inhibitors; further: nearly all actives have a fitted effect of over 55% in size
Target sequence (P10636 561-689 P618L limits assumed): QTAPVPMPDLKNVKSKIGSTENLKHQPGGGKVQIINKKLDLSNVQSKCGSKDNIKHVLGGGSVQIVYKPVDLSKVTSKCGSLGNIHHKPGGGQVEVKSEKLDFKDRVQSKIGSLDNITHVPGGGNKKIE
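In this qHTS, human K18 P301L tau is incubated with compound and heparin for 6 hr at 37 C, and Thioflavin T fluorescence then reports fibril load.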
Tau FP inhib – blocks human tau fibril formation measured by polarization. P10636. K18 P301L tau heparin fibrillization, Alexa594 FP, 6 h. Potency, µM (top dose mostly 57.7 µM), inactives show at the top dose activity, negative = inhibition, hits mostly inhibitors. hit rate 0.39% among 280,000. AID 1468; further: nearly all actives have a fitted effect of over 55% in size
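Human K18 P301L fragment (15 uM unlabeled plus 0.24 uM Alexa 594-labeled) in 100 mM sodium acetate pH 7 with compound, aggregation induced by 20 uM heparin for 6 hr at 37 C. ThT (30 uM) added for 1 hr, then Alexa 594 FP read.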
Tau fluor counter – counter-screen for tau fibril formation inhibitors; tau K18 P301L (four-repeat tau fragment) Alexa594 fluorescence, heparin fibrillization; Potency, µM (doses to about 57.7 µM), for inactives: top-dose activity change, negative = decrease; hit rate 0.93% among 280,000; further: nearly all actives have a fitted effect of over 55% in size
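Human K18 P301L tau (15 uM unlabeled plus 0.24 uM Alexa 594-labeled, final) in 100 mM sodium acetate pH 7 was mixed with compound and 20 uM heparin and incubated 6 hr at 37 C.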
* = called active by the depositor; [ ] = another dose, or the depositor's remark. A selection: hits, their analogues and other compounds. The true share with any hit is near 3.5%. Unless noted, the call rests on the fitted dose curve; in most records, active means well fitted curve in the direction sought with a large enough effect; inconclusive means small, poorly fitted or top-dose-only effect, or another doubt; inactive means no such curve, though single readings can be large; an effect the other way counts as inactive or inconclusive. Unless noted, on the % scale 0 is the no-effect control and ±100 the full control effect; potency means the concentration at half of the fitted maximal effect.

Cc1cccc(CSc2nc(-c3cccc(C)c3)nc3c2Cc2c(CO)cnc(C)c2O3)c1 was read as TexasRed fluor -2%, TRb-SRC2 inh 5%, Tau ThT inhib -10%, Tau FP inhib 0% and Tau fluor counter -1%.
CCCc1ccc(OC(=O)c2cccs2)cc1 was read as TexasRed fluor -1%, TRb-SRC2 inh -15%, KDM4E inh 4%, Tau ThT inhib -11%, Tau FP inhib -13% and Tau fluor counter -12%.
For O=C(Nc1ccc(N2CCN(c3ccccc3)CC2)c(F)c1)C1CC1 the results were TexasRed fluor -1%, TRb-SRC2 inh -2%, KDM4E inh 6%, Tau ThT inhib inconclusive, Tau FP inhib 4% and Tau fluor counter -16%.
`O=C(CSc1nc(-c2ccccc2)[nH]c1-c1ccccc1)Nc1ccc2c(c1)OCO2` gave TexasRed fluor -2%, TRb-SRC2 inh 9%, Tau ThT inhib inconclusive, Tau FP inhib 2% and Tau fluor counter 7.1µM*[quencher].
`Nc1c2ccccc2nc2ccccc12` gave TexasRed fluor 1%, TRb-SRC2 inh -1%, KDM4E inh inconclusive, Tau ThT inhib inconclusive, Tau FP inhib -6% and Tau fluor counter -10%.
Screening O=C(Cc1cccs1)N1CCN(c2ccc([N+](=O)[O-])cc2)CC1 returned TexasRed fluor -3%, TRb-SRC2 inh 2%, KDM4E inh -1%, Tau ThT inhib 3.5µM*, Tau FP inhib -2% and Tau fluor counter -17%.
O=S(=O)(/N=C/c1c(O)ccc2ccccc12)c1cccs1 was read as TexasRed fluor inconclusive, TRb-SRC2 inh 28µM*, KDM4E inh inconclusive, Tau ThT inhib inconclusive, Tau FP inhib inconclusive and Tau fluor counter -25%.
C=CCn1c(-c2cc(-c3ccc(C)cc3)nc3ccccc23)n[nH]c1=S was read as TexasRed fluor 0%, TRb-SRC2 inh 5%, KDM4E inh -7%, Tau ThT inhib -16%, Tau FP inhib -6% and Tau fluor counter inconclusive.
For Cc1cc(C)c(Nc2nn3c(=O)c4cc5c(cc4nc3s2)OCO5)c(C)c1 the results were TexasRed fluor 1%, TRb-SRC2 inh 1%, Tau ThT inhib 28µM*, Tau FP inhib inconclusive and Tau fluor counter -27%.
Screening Nc1ccccc1OCCOCCOc1ccccc1N returned TexasRed fluor -6%, TRb-SRC2 inh 5%, KDM4E inh -5%, Tau ThT inhib 1%, Tau FP inhib -2% and Tau fluor counter -1%.
`Cn1c(NCc2c(O)ccc3ccccc23)nc2ccccc21` gave TexasRed fluor -3%, TRb-SRC2 inh -24%, KDM4E inh inconclusive, Tau ThT inhib inconclusive, Tau FP inhib 9% and Tau fluor counter 18µM*[quencher].
Screening CC(=O)OC1CC(OC(C)=O)[C@]2(C)C(CC(=O)[C@]3(C)C2CC[C@@]2(C)C(c4ccoc4)OC(=O)C4O[C@@]423)C1(C)C (some centres not stated) returned TexasRed fluor 1%, TRb-SRC2 inh -1%, KDM4E inh 0%, Tau ThT inhib 25µM*, Tau FP inhib 32µM* and Tau fluor counter -21%.
`O=[N+]([O-])c1ccccc1/C=N/N1CCN(c2ccc(Cl)cc2)CC1` gave TexasRed fluor -2%, TRb-SRC2 inh -2%, KDM4E inh -1%, Tau ThT inhib 11µM*, Tau FP inhib 5% and Tau fluor counter inconclusive.
`CC(C)(C)NC(=O)NC(=O)COC(=O)c1cccc(NS(=O)(=O)c2ccc(F)c(F)c2)c1` gave TexasRed fluor 3%, TRb-SRC2 inh -2%, KDM4E inh -4%, Tau ThT inhib -3%, Tau FP inhib 2% and Tau fluor counter -23%.
